Nine compounds from PubChem BioAssay (Tox21) can be followed below.

Values without a mark were called inactive. Results filed as inconclusive are left out. The source made the active and inactive calls. Unless noted, the call rests on the fitted dose curve; in most records, active means well fitted curve in the direction sought with a large enough effect in the repeat runs; inconclusive means weak or mixed curves; inactive means no such curve, though single readings can be large; an effect the other way counts as inactive or inconclusive.

The nature of test [1]: qHTS assay to test for compound auto fluorescence at 535 nm (green) in HEK293 cells (AID 720680). In general terms: qHTS replaces the single test concentration by a dilution series.
A short description of test [2]: qHTS assay to test for compound auto fluorescence at 460 nm (blue) in HEK293 cell free culture (AID 720681). A digest of the protocol: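 Test compounds were pinned into cell-free culture medium (DMEM with 10% FBS) and fluorescence was read directly at Ex/Em 405/460 nm. Signals were expressed as fluorescence equivalents of triamterene, with DMSO vehicle as control.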

A short description of test [3]: qHTS assay to test for compound auto fluorescence at 535 nm (green) in HEK293 cell free culture (AID 720682). An outline of the steps:
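Fluorescein serves as the green reference fluorophore; each compound's intrinsic emission at 535 nm (excitation 485 nm) is reported as an equivalent amount of that dye, measured in serum-containing DMEM without cells.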

A short description of test [4]: qHTS assay to test for compound auto fluorescence at 590 nm (red) in HEK293 cell free culture (AID 720683). A digest of the protocol: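 Tox21 10K library compounds were pinned into cell-free DMEM with 10% FBS and fluorescence was read at excitation 540 nm. Activity is expressed as Rose Bengal sodium equivalency.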
The nature of test [5]: qHTS assay to test for compound auto fluorescence at 590 nm (red) in HepG2 cell free culture (AID 720684). A digest of the protocol:
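Measured in medium alone (MEM containing 10% FBS) following pintool addition of compound; emission at 590 nm with 540 nm excitation, referenced to Rose Bengal sodium.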

Test [6] in a line: qHTS assay to test for compound auto fluorescence at 460 nm (blue) in HepG2 cell free culture (AID 720685). An outline of the steps: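 Compound (23 nL) or DMSO pinned into cell-free MEM with 10% FBS; blue fluorescence read at 405/460 nm excitation/emission, expressed as auto-fluorescence equivalency to triamterene.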
Test [7] is described as follows: qHTS assay to test for compound auto fluorescence at 535 nm (green) in HepG2 cell free culture (AID 720686).
Test [8] in a line: qHTS assay to test for compound auto fluorescence at 460 nm (blue) in HepG2 cells (AID 720687). A digest of the protocol:
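Cells (2,000/well in MEM with 10% FBS) attached overnight at 37 C, then were exposed to compound or DMSO for 1 hr at 37 C, 5% CO2. Fluorescence read at Ex/Em 405/460 nm, expressed as triamterene-equivalent signal.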

Test [9] has as its target Glucocorticoid receptor (Homo sapiens) (UniProt P04150). The test can be described thus: qHTS assay to identify small molecule agonists of the glucocorticoid receptor (GR) signaling pathway (AID 720691; active means well fitted activation curve with a large enough effect in the signal ratio in the repeat runs, not every such curve was filed as active; the % refers to the signal ratio). A digest of the protocol: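 Reporter read-out: fluorescence intensity following 2 h room-temperature LiveBLAzer B/G FRET substrate loading. Prior step: GR-bla HeLa cells held 4 h, then treated 18 h at 37 C.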

The target is the same in test [10]. The experiment in a line: qHTS assay to identify small molecule antagonists of the glucocorticoid receptor (GR) signaling pathway (AID 720692; active means well fitted inhibition curve with a large enough effect in the signal ratio in the repeat runs, not every such curve was filed as active; the % refers to the signal ratio). A digest of the protocol:
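Dexamethasone (5 nM final) stimulated a stably integrated GRE-beta-lactamase reporter in HeLa cells during 18 h co-incubation with compounds; signal was quantified as fluorescence intensity of B/G FRET substrate after 2 h.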

Test [11] is described as follows: qHTS assay to identify small molecule antagonists of the glucocorticoid receptor (GR) signaling pathway - cell viability counter screen (AID 720693). Further: nearly all actives have a fitted effect of over 55% in size.
Test [12] can be described thus: qHTS assay for identifying genotoxic compounds that show differential cytotoxicity against isogenic chicken DT40 cell lines with known DNA damage response pathways - Rad54/Ku70 mutant cell line (AID 743015). Further: nearly all actives have a fitted effect of over 60% in size. Further: potency means the concentration at half of the fitted maximal effect.
Test [13] can be described thus: qHTS assay to identify small molecule antagonists of the androgen receptor (AR) signaling pathway - cell viability counter screen (AID 743033; further: nearly all actives have a fitted effect of over 45% in size).
Test [14] can be described thus: qHTS assay to identify small molecule antagonists of the androgen receptor (AR) signaling pathway using the MDA cell line - cell viability counter screen (AID 743041; further: nearly all actives have a fitted effect of over 45% in size). A digest of the protocol: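 Viability counter screen run alongside the AR antagonist reporter: cells seeded 5 h before compound, R1881 added, 16 h incubation at 37C without CO2, fluorescent CellTiter-Fluor signal quantified.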

Test [15] in a line: qHTS assay to identify small molecule antagonists of the thyroid receptor (TR) signaling pathway - cell viability counter screen (AID 743064). Further: nearly all actives have a fitted effect of over 50% in size. Further: potency means the concentration at half of the fitted maximal effect. A digest of the protocol: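 Fluorescence from CellTiter-Fluor, added after 23.5 h exposure at 37 °C, reported viability of GH3.TRE-Luc cells co-treated with compound and 1 nM T3. Measured in the same wells as the luciferase TR readout.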

A short description of test [16]: qHTS assay for identifying genotoxic compounds that show differential cytotoxicity against isogenic chicken DT40 cell lines with known DNA damage response pathways - wild type cell line (AID 743012). Further: nearly all actives have a fitted effect of over 60% in size. Further: potency means the concentration at half of the fitted maximal effect. A digest of the protocol: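 Using parental DT40 (300 cells/well), compounds delivered in DMSO incubate 40 h at 37 C/5% CO2. CellTiter-Glo reagent then stands 30 min at room temperature, and luminescence gives cell viability.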

Test [17] is described as follows: qHTS assay for identifying genotoxic compounds that show differential cytotoxicity against isogenic chicken DT40 cell lines with known DNA damage response pathways - Rev3 mutant cell line (AID 743014). Further: nearly all actives have a fitted effect of over 55% in size. Further: potency means the concentration at half of the fitted maximal effect.
On the % scale 0 is the no-effect control and ±100 the full control effect.

Glucocorticoid receptor (Homo sapiens), sequence (P04150 whole entry, looked up): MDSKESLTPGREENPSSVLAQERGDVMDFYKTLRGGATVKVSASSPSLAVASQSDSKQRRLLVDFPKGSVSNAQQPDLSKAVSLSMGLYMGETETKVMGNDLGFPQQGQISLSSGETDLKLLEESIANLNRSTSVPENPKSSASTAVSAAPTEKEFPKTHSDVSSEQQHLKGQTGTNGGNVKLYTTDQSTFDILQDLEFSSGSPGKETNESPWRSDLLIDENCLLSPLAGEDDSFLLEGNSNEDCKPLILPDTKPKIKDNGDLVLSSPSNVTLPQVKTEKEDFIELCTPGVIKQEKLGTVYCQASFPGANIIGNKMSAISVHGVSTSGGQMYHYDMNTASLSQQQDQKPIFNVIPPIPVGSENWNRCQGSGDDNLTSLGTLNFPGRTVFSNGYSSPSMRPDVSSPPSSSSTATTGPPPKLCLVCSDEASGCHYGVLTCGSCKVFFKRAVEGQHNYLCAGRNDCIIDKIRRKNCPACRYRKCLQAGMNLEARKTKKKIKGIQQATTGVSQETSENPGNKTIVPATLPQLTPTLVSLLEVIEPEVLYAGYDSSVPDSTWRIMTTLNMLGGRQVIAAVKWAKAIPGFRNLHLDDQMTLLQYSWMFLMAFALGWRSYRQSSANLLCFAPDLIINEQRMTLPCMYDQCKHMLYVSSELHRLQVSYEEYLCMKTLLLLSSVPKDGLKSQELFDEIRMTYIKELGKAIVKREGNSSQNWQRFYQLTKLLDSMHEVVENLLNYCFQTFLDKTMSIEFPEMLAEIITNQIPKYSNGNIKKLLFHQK

Take `COc1cc2c(cc1N)oc1ccccc12`: the compound was called inactive in test [1], in [2], in test [3], in test [4], in test [5] and in test [6]. The outcome in test [7], in test [8], in test [11] and in [13] was inactive. Moreover, the Potency result in test [9], in test [10], in test [14] and in test [15] was “inactive” in each case. Further, the Potency in test [12] was 62.4 µM (active).
Turning to `CC(=O)Oc1cc(C(C)C)c(OCCN(C)C)cc1C`, the fluorescence, % of fluorescein in test [1] was -0.013% [at 18.6 µM]. Also, the fluorescence, % of fluorescent control in test [2] is -0.142% [at 18.6 µM]; in test [4], -0.128% [at 18.6 µM]; in [6], -0.0726% [at 18.6 µM]; in test [8], -0.0099% [at 18.6 µM]. Besides, the activity change in test [3] was -0.0795% [at 18.6 µM]. For the same compound, the fluorescence, % of Rose Bengal in test [5] is -0.418% [at 18.6 µM]. Further, the fluorescence, % of fluorescein control in [7] was -0.0374% [at 18.6 µM]. Further, the Potency result in test [9], in test [10], in test [16], in test [17], in test [12] and in [14] was “inactive” in each case. In test [15], the Potency entry is “inactive”. Also, the compound was classed as inactive in test [13].
With `Cc1cc2c(s1)Nc1ccccc1N=C2N1CCN(C)CC1`, the result in [1], in test [2], in test [3], in test [4], in [5] and in [6] was inactive. In addition, the outcome in [7], in test [8], in test [11] and in test [13] was inactive. Also, the Potency entry in test [9], in [10] and in test [14] was “inactive” throughout. Besides, the Potency in test [15] is 13.3 µM (active).
Take `O=C1CCCCC1C1CCCCC1` (stereo not drawn): the compound was classed as inactive in test [1], in [2], in test [3], in test [4], in test [5] and in [6]. For the same compound, the compound was classed as inactive in test [7], in test [8], in test [11] and in [13]. The Potency result in test [10], in test [16], in test [17] and in [12] was “inactive” throughout.
`CO[Si](C)(C)OC`: the compound was called inactive in [1], in [2], in test [3], in test [4], in test [5] and in test [6]. Further, the compound was classed as inactive in [7], in [8], in test [11] and in test [13]. Further, the Potency result in test [9], in [10], in test [14] and in [15] was “inactive” throughout.
With `CCC/C=C/CO`, the result in [1], in [2], in test [3], in test [4], in test [5] and in test [6] was inactive. Besides, the result in [7], in [8] and in [13] was inactive. Besides, the Potency result in test [9], in test [16], in [17], in test [12], in test [14] and in test [15] was “inactive” throughout.
Take `CCOC(=O)CS`: the compound was classed as inactive in [1], in test [2], in [3], in test [4], in [5] and in test [6]. Further, the outcome in [7] and in test [8] was inactive. Besides, the Potency result in test [9], in test [10] and in test [15] was “inactive” throughout.
With `Nc1ccc(Oc2ccc(N)c(N)c2)cc1`, the compound was classed as inactive in test [1], in test [2], in [3], in test [4], in [5] and in [6]. Besides, the call in test [7], in [8] and in test [11] was inactive. For the same compound, the Potency result in test [9] is “inactive”. For the same compound, the Potency in [16] is 15.4 µM (active); in test [17], 7.7 µM (active); in test [12], 13.7 µM (active).
Regarding `Cc1ccc(C)c(N)c1`, the compound was classed as inactive in test [1], in test [2], in [3], in test [4], in test [5] and in [6]. The result in test [7], in test [8], in [11] and in test [13] was inactive. Besides, the Potency result in test [10], in test [16], in test [17], in test [12], in test [14] and in [15] was “inactive” each time.
